Among the test systems are HCT-15 colon; HT29 colon; SNB-75 CNS; SNB-19 CNS; U251 CNS; PC-3 prostate; SK-MEL-5 melanoma; UACC-62 melanoma; LOX IMVI melanoma; SK-MEL-28 melanoma.
What all share (assay): NCI-60 one-dose screen, 48 h (100 = growth as untreated, 0 = no growth, -100 = all killed)
Holding throughout (conditions): 10 µM unless noted

This is part of a sample that, as a whole, favours compounds with a hit. Of some 83,000 tested, about 20% had one in any assay.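 Percent growth is the endpoint: 0 to 100 indicates growth inhibition (40 means 60% inhibition), 0 means no net growth, and negative values indicate cell death.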 Values without a mark were called inactive. Calls of active or inactive are those of the source. Rule for the calls: active = growth percent below 10; inactive = the rest.

As for `S=c1ssnc1-c1ccccn1`, the growth was 14.1% in the assay with HCT-15 colon; 33.6% in the assay on HT29 colon; 36.6% in the assay on SNB-75 CNS; 47.8% in the assay with SNB-19 CNS; 28.9% with U251 CNS; 32.9% with PC-3 prostate. Moreover, the figures for the growth in the assay on SK-MEL-5 melanoma, in the assay on UACC-62 melanoma and in the assay with LOX IMVI melanoma were 16.7%, 34.5% and 6.73% (active), respectively.

Regarding `C=C1C(=O)O[C@H]2[C@H]1CC/C(COC(=O)c1cccc3ccccc13)=C\CC[C@@]1(C)O[C@@H]21`, the growth is -46.9% (active) in the assay with HCT-15 colon; -84.2% (active) in the assay on HT29 colon; 29% with SNB-75 CNS; 10.5% in the assay on SNB-19 CNS; -83.7% (active) in the assay with U251 CNS; -70.9% (active) with PC-3 prostate. The growth in the assay with SK-MEL-5 melanoma was -89% (active); in the assay on UACC-62 melanoma, -76.9% (active); with LOX IMVI melanoma it was -92.2% (active).

Turning to `O=C(COc1ccc(Cl)cc1)N1CCN(Cc2ccc3c(c2)OCO3)CC1`, the growth with HCT-15 colon was 96.8%; in the assay on HT29 colon, 112%; in the assay with SNB-75 CNS it was 102%; in the assay on SNB-19 CNS, 95.6%; with U251 CNS it was 94.3%; in the assay on PC-3 prostate it was 90.3%. For the same compound, the growth with SK-MEL-5 melanoma is 97.7%; in the assay on UACC-62 melanoma it was 81.8%; with LOX IMVI melanoma it was 89.5%.

On to `CCN(CC)CCC(C(=O)O)(c1ccccc1)c1ccccc1`, for which the growth in the assay with HCT-15 colon is 103%; in the assay with HT29 colon, 94.9%; in the assay on SNB-75 CNS, 86.8%; in the assay on SNB-19 CNS, 104%; with U251 CNS it was 109%; with PC-3 prostate, 103%. In addition, the growth in the assay on SK-MEL-5 melanoma is 104%; in the assay on UACC-62 melanoma, 97.9%; in the assay with LOX IMVI melanoma it was 95.7%.

With `COc1ccc(Cl)cc1NC(=O)c1cc2c(n1C)-c1nc(NC(=O)C(C)C)sc1CC2`, the growth with HCT-15 colon is 50.7%; in the assay on HT29 colon it was 66.7%; in the assay with SNB-75 CNS, 59.3%; with SNB-19 CNS it was 83.1%; with U251 CNS, 59.9%; with PC-3 prostate, 60.6%. The growth was 61% in the assay on SK-MEL-5 melanoma, 83.1% with UACC-62 melanoma and 93% in the assay on LOX IMVI melanoma.

`CCOc1ccc(Cc2nccc3cc(OCC)c(OCC)cc23)cc1OCC`: the growth in the assay on HCT-15 colon is 59.8%; with HT29 colon it was 25.2%; with SNB-75 CNS, 99.6%; in the assay on SNB-19 CNS, 62.5%; in the assay with U251 CNS, 62.8%; in the assay on PC-3 prostate it was 52.9%. In addition, the growth in the assay on SK-MEL-5 melanoma was 47.1%; in the assay with UACC-62 melanoma, 50.7%; with LOX IMVI melanoma it was 53.8%; in the assay on SK-MEL-28 melanoma it was 91.7%.

On to `Cn1cnc([N+](=O)[O-])c1N1c2ccncc2Sc2ccncc21`, for which the growth is 99% in the assay on HCT-15 colon; 137% in the assay on HT29 colon; 233% in the assay on SNB-75 CNS; 94.7% in the assay on SNB-19 CNS; 88.7% in the assay on U251 CNS; 93.3% in the assay on PC-3 prostate. The growth is 91.7% in the assay on SK-MEL-5 melanoma, 81% in the assay on UACC-62 melanoma, 78.5% in the assay on LOX IMVI melanoma and 149% with SK-MEL-28 melanoma.

Take `O=C(C[n+]1ccccc1Cl)c1ccc2c(c1)CCCC2`: the growth is 102% with HCT-15 colon; 79.7% with HT29 colon; 88.4% with SNB-75 CNS; 108% in the assay on SNB-19 CNS; 97.7% in the assay on U251 CNS; 87.3% in the assay on PC-3 prostate. Moreover, the growth in the assay on SK-MEL-5 melanoma was 98.4%; in the assay with UACC-62 melanoma, 106%; in the assay with LOX IMVI melanoma it was 101%.

With `COC(=O)Nc1nc2ccc(Sc3ccccc3)cc2[nH]1`, the growth in the assay on HCT-15 colon was 13.8%; in the assay on HT29 colon it was 4.14% (active); with SNB-75 CNS, 21.7%; with SNB-19 CNS, 31.3%; with U251 CNS, 17%; with PC-3 prostate, 26.6%. Also, the growth in the assay on SK-MEL-5 melanoma is 8.9% (active); with UACC-62 melanoma, 35.9%; in the assay on LOX IMVI melanoma, 19.3%.

Turning to `CC(C)(C)OC(=O)N1CC(Cn2cc(C(F)(F)F)c3c(Cl)ncnc32)C1`, the growth is -41.4% (active) in the assay on HCT-15 colon; -62.2% (active) in the assay on HT29 colon; -52.5% (active) in the assay with SNB-75 CNS; -89.8% (active) in the assay with SNB-19 CNS; -98% (active) in the assay with U251 CNS; -75% (active) in the assay with PC-3 prostate. The growth with SK-MEL-5 melanoma was -84.6% (active); with UACC-62 melanoma, -78.1% (active); in the assay on LOX IMVI melanoma it was -86.9% (active); with SK-MEL-28 melanoma it was -79.6% (active).

On to `O=C(C[n+]1cccc(Br)c1)c1ccc2c(c1)CCCC2`, for which the growth in the assay with HCT-15 colon was 99.4%; in the assay on HT29 colon, 80.7%; in the assay with SNB-75 CNS it was 101%; with SNB-19 CNS, 108%; with U251 CNS, 102%; with PC-3 prostate it was 94.3%. The growth in the assay on SK-MEL-5 melanoma was 99.2%; with UACC-62 melanoma it was 104%; in the assay with LOX IMVI melanoma it was 97.1%; with SK-MEL-28 melanoma, 105%.

`Nc1ccc(S(=O)(=O)Nc2ccnn2-c2ccccc2)cc1`: the growth is 100% in the assay with HCT-15 colon; 109% in the assay with HT29 colon; 106% in the assay with SNB-75 CNS; 108% in the assay with SNB-19 CNS; 94.4% with U251 CNS; 90.1% in the assay with PC-3 prostate. The growth is 105% in the assay with SK-MEL-5 melanoma, 107% with UACC-62 melanoma, 93.2% in the assay with LOX IMVI melanoma and 119% with SK-MEL-28 melanoma.

With `CNC(=O)NN`, the growth in the assay on HCT-15 colon was 87.3%; with HT29 colon it was 107%; in the assay on SNB-75 CNS, 88.3%; with SNB-19 CNS, 105%; in the assay on U251 CNS it was 95.2%; in the assay with PC-3 prostate it was 93.4%. The growth with SK-MEL-5 melanoma is 103%; in the assay on UACC-62 melanoma, 104%; with LOX IMVI melanoma it was 102%; in the assay with SK-MEL-28 melanoma, 112%.

In the case of `O=C(O)c1ccc(-n2cc(/C=N/Nc3ccc(Cl)cc3)c(-c3ccc(F)c(F)c3)n2)cc1`, the growth in the assay on HCT-15 colon is 52.1%; with HT29 colon, 93.4%; with SNB-75 CNS it was 89.6%; with SNB-19 CNS it was 86.6%; in the assay with U251 CNS it was 81.1%; in the assay with PC-3 prostate, 60.2%. Moreover, the growth in the assay with SK-MEL-5 melanoma is 72.3%; in the assay on UACC-62 melanoma, 39.1%; in the assay on LOX IMVI melanoma it was 44.2%; with SK-MEL-28 melanoma, 73.6%.

The values above are taken from PubChem BioAssay (NCI).
